Results filed as inconclusive are left out. Where a call stands in place of a potency, no number is given. The source made the active and inactive calls. The call rests on the fitted dose curve; in most records, active means well fitted inhibition curve with a large enough effect; inconclusive means small, poorly fitted or top-dose-only effect; inactive means flat fitted curve, though single readings scatter.
Assays:
Experiment in all cases: qHTS profiling for inhibitors of Plasmodium falciparum proliferation (AID 504749); further: nearly all actives have a fitted effect of over 60% in size
Details in all cases: P. falciparum in erythrocytes, SYBR Green DNA, 72 h; series mostly up to 28.7 µM
[1] = test system: CP297
How it was run: (§1)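 Parasite proliferation within erythrocytes, 72 h exposure. Endpoint: SYBR Green I fluorescence after overnight lysis at room temperature. Controls: 0.29 uM artemisinin, DMSO.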

[2] = test system: CP305
How it was run: as §1

[3] = test system: CP315
How it was run: as §1

[4] = test system: CP325
How it was run: as §1

[5] = test system: CP329
How it was run: as §1

[6] = test system: CP335
How it was run: as §1

[7] = test system: DFO2036
How it was run: as §1

[8] = test system: DIV14
How it was run: as §1

[9] = test system: DIV17
How it was run: as §1

[10] = test system: DIV30
How it was run: as §1
Potency means the concentration at half of the fitted maximal effect.

SMILES | Potency [1] | Potency [2] | Potency [3] | Potency [4] | Potency [5] | Potency [6] | Potency [7] | Potency [8] | Potency [9] | Potency [10]
CC[C@H]1CN2CCc3cc(OC)c(OC)cc3[C@H]2C[C@@H]1C[C@@H]1NCCc2cc(OC)c(OC)cc21 | 379 nM (active) | 379 nM (active) | 757 nM (active) | 478 nM (active) | 379 nM (active) | 379 nM (active) | 316 nM (active) | 379 nM (active) | 338 nM (active) | 478 nM (active)
C[C@H]1C[C@@H]2[C@@H]([C@@H](O)C[C@@]3(C)[C@H]2CC[C@]3(O)C(=O)CO)[C@@]2(C)C=CC(=O)C=C12 |  | inactive | inactive | inactive | inactive | inactive | inactive | inactive | inactive | inactive
CC(C)(C)NC(=O)[C@H]1CN(Cc2cccnc2)CCN1C[C@@H](O)C[C@@H](Cc1ccccc1)C(=O)N[C@H]1c2ccccc2C[C@H]1O |  | 13500 nM (active) |  |  |  | 12000 nM (active) |  | 13500 nM (active) |  | 9530 nM (active)
CC=CC1=C(C(=O)O)N2C(=O)[C@H](NC(=O)[C@H](N)c3ccc(O)cc3)[C@@H]2SC1 | inactive | inactive | inactive | inactive | inactive | inactive | inactive | inactive |  | inactive
Nc1ccn([C@@H]2O[C@H](CO)[C@H](O)C2(F)F)c(=O)n1 | 6750 nM (active) | 5360 nM (active) | 8490 nM (active) | 2390 nM (active) | 5360 nM (active) | 2390 nM (active) | 282 nM (active) | 849 nM (active) | 953 nM (active) | 2690 nM (active)
Nc1ccn([C@@H]2CS[C@H](CO)O2)c(=O)n1 | inactive | inactive | inactive | inactive | inactive | inactive | inactive | inactive | inactive | inactive
Nc1ccc(S(=O)(=O)Nc2ncccn2)cc1 | inactive | inactive |  | inactive | inactive | inactive | inactive | inactive | inactive | inactive
CN1c2cc(O)c(N=NC(N)=O)cc2CC1S(=O)(=O)O (stereo not given) | inactive | inactive | inactive | inactive | inactive | inactive | inactive | inactive | inactive | inactive
COC(=O)C1=C(C)NC(C)=C(C(=O)OCCN2CCN(C(c3ccccc3)c3ccccc3)CC2)C1c1cccc([N+](=O)[O-])c1 (stereo not given) | 4260 nM (active) | 5360 nM (active) | 4780 nM (active) | 3790 nM (active) | 4780 nM (active) | 1690 nM (active) | 1780 nM (active) | 3790 nM (active) | 1690 nM (active) | 1690 nM (active)
COC(=O)C[C@](O)(CCCC(C)(C)O)C(=O)O[C@@H]1C(OC)=C[C@]23CCCN2CCc2cc4c(cc2[C@H]13)OCO4 | 16.9 nM (active) | 33.8 nM (active) | 23.9 nM (active) | 33.8 nM (active) |  | 21.3 nM (active) | 22.4 nM (active) | 26.9 nM (active) | 23.9 nM (active) | 33.8 nM (active)
O=C(O)CO.[NH2-].[NH2-].[Pt+2] | inactive | inactive | inactive | inactive | inactive | inactive | inactive | inactive |  | inactive
CCC1=C[C@@H]2CN(C1)Cc1c([nH]c3ccccc13)[C@@](C(=O)OC)(c1cc3c(cc1OC)N(C)[C@@H]1[C@@](O)(C(=O)OC)[C@H](OC(C)=O)[C@]4(CC)C=CCN5CC[C@]31[C@@H]54)C2 | 3790 nM (active) | 3010 nM (active) | 3790 nM (active) | 3790 nM (active) | 3010 nM (active) | 1690 nM (active) | 2510 nM (active) | 3790 nM (active) | 3790 nM (active) | 4260 nM (active)
COc1cc(C(=O)NS(=O)(=O)c2ccccc2C)ccc1Cc1cn(C)c2ccc(NC(=O)OC3CCCC3)cc12 |  | inactive |  | inactive | inactive |  | inactive |  |  | 
CC1(C)O[C@@H]2C[C@@H]3[C@H]4C[C@@H](F)C5=CC(=O)C=C[C@]5(C)[C@@]4(F)[C@@H](O)C[C@]3(C)[C@]2(C(=O)CO)O1 |  |  |  |  |  | inactive | inactive |  |  | 10700 nM (active)
COc1c(N2C[C@@H]3CCCN[C@H]3C2)c(F)cc2c(=O)c(C(=O)O)cn(C3CC3)c12 | inactive |  | inactive | inactive | inactive | inactive | inactive | inactive | inactive | inactive
O=c1[nH]c(=O)n(C2CCCO2)cc1F (stereo not given) | inactive | inactive | inactive | inactive | inactive | inactive | inactive | inactive | inactive | inactive

From PubChem BioAssay (NCATS)
